Screening results deposited in PubChem BioAssay by National Center for Advancing Translational Sciences (NCATS).
CtBP-E1A blk: qHTS Assay for Inhibitors of the CtBP/E1A Interaction; activity change, % (test concentration not listed); AlphaScreen GST-E1A/His-CtBP binding, 1536-well; active compounds read low; CtBP / adenovirus E1A interaction (AlphaScreen); hit rate 0.49% among 340,000; in the data active = activity change below about -65%; inconclusive = mostly about -30% to -63%
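Steps: dispense buffer (Tris pH 8.0, NaCl 300 mM, TCEP 1 mM, BSA, Tween 20); add 5X protein mix (GST-E1A, His-CtBP, 125 nM each); pin 23 nL compound; 2 h at 37 °C, dark; add 5X beads (50 ug/mL); 1 h; read.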
Six1-Eya2 inh: qHTS Assay for Inhibitors of the Six1/Eya2 Interaction; Homeobox protein SIX1 (Homo sapiens) + Protein phosphatase EYA2 (Homo sapiens), …; AlphaScreen GST-Six1/His-Eya2 binding, biochemical; active compounds read low; activity change, % (no concentration beside the values); hit rate 0.56% among 360,000; in the data active = activity change below about -65%; inconclusive = mostly about -30% to -63%
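GST-Six1 + His-Eya2 (5X stock: 250/500 nM); Tris pH 8.0, 300 mM NaCl, 0.05% BSA, 0.02% Tween 20; GSH donor/Ni acceptor beads; 1 h 37 °C dark; AlphaScreen readout.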
BAZ2B block: qHTS Assay for Inhibitors of BAZ2B | Bromodomain adjacent to zinc finger domain protein 2B (Homo sapiens), Q9UIF8 | AlphaScreen BAZ2B-H3K14Ac peptide displacement | Potency, µM (doses to about 114 µM), actives largely listed as inhibitors | hit rate 4.4% among 360,000 | AID 504333, 2011; note: nearly all actives have a fitted effect of over 60% in size
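In this displacement format the biotinylated H3(5-23) peptide acetylated at Lys14 serves as ligand at 50 nM, with BAZ2B at 50 nM in PBS pH 7.4 containing 0.01% Tween-20. Donor and acceptor beads are 10 ug/mL final.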
HP1b binding inh: HTS for Inhibitors of HP1-beta Chromodomain Interactions with Methylated Histone Tails | hit rate 0.56% among 390,000 | Potency, µM (top dose mostly 114 µM), most hits filed as inhibitors | Chromobox protein homolog 1 (Homo sapiens), P83916 | AlphaScreen HP1-beta / biotin-H3K9me3 peptide binding | AID 540317, 2011; note: nearly all actives have a fitted effect of over 70% in size
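HP1-beta protein (50 nM final) preincubated 30 min at room temperature with biotinylated H3(1-18)K9me3 peptide (50 nM) in PBS pH 7.4, 0.01% Tween-20, then compound added for 30 min. AlphaScreen streptavidin donor/nickel chelate acceptor beads (10 ug/mL final), 30 min dark, luminescence read.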
JMJD2A Tudor: qHTS Assay for Inhibitors of JMJD2A-Tudor Domain; Lysine-specific demethylase 4A (Homo sapiens), O75164; AlphaScreen JMJD2A-Tudor / H3K4me3 peptide binding; Potency, µM (top dose mostly 114 µM), hits mostly inhibitors; hit rate 4.4% among 390,000; AID 504339, 2011; note: nearly all actives have a fitted effect of over 50% in size
G9a block: qHTS Assay for Inhibitors of Histone Lysine Methyltransferase G9a. Histone-lysine N-methyltransferase EHMT2 (Homo sapiens), Q96KQ7. G9a H3K9 monomethylation, AlphaScreen, 2 h. Potency, µM (doses to about 102 µM), usual class: inhibitors. hit rate 8.8% among 350,000. AID 504332, 2011; note: nearly all actives have a fitted effect of over 75% in size
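Using a bead-based AlphaScreen, monomethylated H3K9 product from 2 h room-temperature reactions (G9a 20 nM, peptide 500 nM, SAM 20 uM) was detected with 0.5 ug/mL rabbit anti-H3K9me1 antibody.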
A number is an active result; . = inactive; ? = inconclusive; / = no result shown; [ ] = remark or other dose. Most compounds without a hit are left out; they make up all but 10% or so of the library. Unless noted, calls come from the whole dose curve; as a rule, active = well fitted inhibition curve with a large enough effect; inconclusive = small, poorly fitted or top-dose-only effect; inactive = no such curve, though single readings can be large or run the other way.

SMILES	CtBP-E1A blk	Six1-Eya2 inh	BAZ2B block	HP1b binding inh	JMJD2A Tudor	G9a block
C=C(c1cccc2ccccc12)P(=O)(O)O	.	.	.	.	?	15.8µM
CCOC(=O)c1csc(N/N=C2\CCc3ccccc32)n1	.	.	45µM	.	?	28µM
C[C@H](NC(=O)c1nc[nH]c1C(=O)NCC(=O)OC(C)(C)C)C(=O)OC(C)(C)C	/	.	?	.	.	.
NCCCCCc1nnc(SCc2ccc(F)cc2)o1	/	/	.	.	.	.
C#CCOCCOCCOCCNc1nc(N2CCN(C(=O)[C@H](Cc3cc4ccccc4[nH]3)n3cc([C@@H](N)C(C)CC)nn3)CC2)nc(N2CCN(C(=O)[C@H](CCCCN)n3cc([C@@H](N)CC(C)C)nn3)CC2)n1 (some centres not stated)	/	.	35µM	.	45µM	.[12.7 µM]
Nc1nc(CSC(=S)N2CCN(c3ccccc3)CC2)nc(Nc2ccccc2)n1	.	.	?	.	?	45µM
CCNC(=O)C1CC(=O)N(Cc2ccc3c(c2)OCO3)C(=Nc2ccc(F)cc2)S1 (configuration not stated)	.	.	.	.	.	.
COc1ccc(CC(=O)Nc2ccc(S(=O)(=O)NCC3CCCO3)cc2)cc1 (configuration not stated)	.	.	.	.	.	10µM
Cc1ccc(CN2CCN(CC(=O)NCc3ccccc3Cl)C2=O)cc1	/	/	.	.	.	.
CC(C)CC(OC(=O)c1cccs1)C(=O)NCc1ccco1 (configuration not stated)	.	.	.	.	.	13µM
O=C(NCC1CCCO1)c1cccc(Oc2ccc([N+](=O)[O-])cc2)c1 (configuration not stated)	.	.	.	.	.	/
Cn1c(N2CCN(c3ccccn3)CC2)nc2c1c(=O)n(Cc1ccccc1Cl)c(=O)n2C	.	.	/	.	.	/
COc1ccc(C(=S)N2CCOCC2)cc1OS(=O)(=O)c1ccc(Br)cc1	.	.	.	.	.	44.7µM
Cc1cc(NC(=O)c2ccc3[nH]c(C)c(C)c3c2)ccn1	.	.	50µM	.	.	?
CCN(Cc1ccccc1)C(=O)CC(=O)N(CC)Cc1ccccc1	.	.	.	.	.	.
Cc1cc(N(CCO)CCO)ccc1C(c1ccc(N(CCO)CCO)cc1C)c1ccccc1Cl	.	.	45µM	?	28µM	7.9µM
O=C(CN1CCCCCC1)Nc1nc2ccccc2s1	.	.	/	?	22µM	/
CC1CCN(C(=O)CSc2nnc(NC(=O)Nc3ccccc3)s2)CC1	/	/	.	.	.	12.6µM
Cc1cccn2c(Nc3ccc4c(c3)OCCO4)c(-c3ccc(Br)o3)nc12	/	/	11µM	?	22µM	11µM
O=C(Oc1ccc(C(=S)N2CCOCC2)cc1Br)c1cc(Cl)ccc1Cl	.	.	.	.	.	45µM
S=C(c1cn(CCOc2ccccc2)c2ccccc12)N1CCCC1	.	.	.	.	.	35µM
CCOc1ccc(N2CC(NC(=O)C(=O)c3c[nH]c4ccccc34)CC2=O)cc1 (configuration not stated)	/	/	.	.	.	.
Cc1sc2ncn(CC(=O)N3CCN(c4ccc(F)cc4)CC3)c(=O)c2c1S(=O)(=O)N1CCCCC1	/	/	.	.	.	.
CCC(C(=O)Nc1cccc(C#N)c1)n1c(=O)c(-c2ccccc2NC(C)=O)nc2ccccc21 (configuration not stated)	/	/	.	.	.	.
COC(=O)C(Cc1c[nH]c2ccccc12)NC(=O)c1ccc2nc[nH]c2c1 (configuration not stated)	.	.	.	.	.	.
SMILES	CtBP-E1A blk	Six1-Eya2 inh	BAZ2B block	HP1b binding inh	JMJD2A Tudor	G9a block
CC1(CCc2ccccc2)NC(=O)N(CC(=O)O)C1=O (configuration not stated)	.	.	.	.	.[11.4 µM]	.[12.7 µM]
Cc1cc2c(s1)c1cnn(Cc3ccc(C(=O)O)cc3)c(=O)c1n2C	/	/	/	/	.	/
Cc1ccc(S(=O)(=O)N(C)C[C@H]2OCCCC[C@@H](C)Oc3ccc(NC(=O)Cc4ccccc4)cc3C(=O)N([C@H](C)CO)C[C@@H]2C)cc1	.	.	/	/	/	/
COc1ccc(S(=O)(=O)N2CCN(Cc3cccc(Cl)c3)CC2)cc1	.	.	.	.	.	.
CN1CCN(CCC(=O)N/N=C/c2cc3c(cc2[N+](=O)[O-])OCO3)CC1	.	.	.	.	4µM	?
COc1ccc(Br)cc1CNC(=O)c1cc2n(n1)CCCN(Cc1ccc(C)cc1)C2=O	/	/	.	.	.	.[12.7 µM]
Cc1ccc(-c2nnn(CC(=O)N(Cc3ccco3)C(C(=O)NC(C)(C)C)c3cccs3)n2)o1 (configuration not stated)	.	.	?	.	.	12.6µM
O=C(O)Cc1csc(-c2cccc(F)c2)n1	.	.	.	.	.	.
Cc1ccc(S(=O)(=O)NC(=O)NN2CC3CCCC3C2)cc1 (configuration not stated)	.	.	?	.	89µM	.[2.33 µM]
COc1ccc2cc3cc(C(=O)Nc4cc(C)c(Cl)cc4OC)oc3nc2c1	/	/	/	.	.	.
CCOc1ccc(-c2nc(-c3ccccc3)c(-c3ccccc3)[nH]2)cc1OCC	/	/	.	.	.	.
CCc1cccc(NCc2ccccc2-c2nnc(-c3ccccc3Cl)o2)c1	/	/	.	.	.	.
CCCCNC(=S)NCc1ccc2c(c1)cc(C)n2C	.	.	45µM	.	?	?
Cc1ccc(NC(=O)CCCN2C(=O)c3cccc4cccc(c34)C2=O)cc1	.	.	.	.	79µM	.
CSC1=C(C#N)C(c2ccc(Cl)cc2)C2=C(CC(C)(C)CC2=O)N1 (configuration not stated)	.	.	.	.	.	?
Cc1ccc(OCC(=O)c2cc(C)n(C)c2C)c([N+](=O)[O-])n1	.	.	56µM	.	.	?
Cc1ccc(C(=O)N/N=C/c2cc(Br)ccc2O)cn1	-90.8	-89.3	7.94µM	.	56.2µM	.[0.501 µM]
Cc1ccc(C2C=C(c3ccccc3OC(F)F)Nc3ncnn32)cc1 (configuration not stated)	.	.	.	.	.	?
Cc1cc(CNC(=O)[C@H](C)[C@@H]2C[C@@]2(C)[C@@H](NC(=O)OCc2ccccc2)c2ccccc2)nn1C	.	.	.	.	.	56µM
CCOc1ccccc1C(=O)N(C)CC(=O)Nc1ccc(OC)cc1	.	.	.	.	.	.
CC(O)c1cccc(N=Cc2ccc3ccccc3c2O)c1 (configuration not stated)	/	.	?	.	?	1.8µM
COc1ccc(C(=S)N2CCOCC2)cc1OC(=O)c1ccc([N+](=O)[O-])cc1[N+](=O)[O-]	.	.	?	?	.	40µM
